C diff HTS: C. difficile growth inhibitors, primary screen, HTS; actives 0.25% (n = 86,000); growth activity, negative = inhibition, % at 16 µg/mL (by protocol); Clostridium difficile clinical isolate growth, OD600, 24 h; stronger effect = lower value; AID 1259249, 2017;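 active = mean growth activity at or below -80% and every replicate also at or below -80%; inconclusive = mean at or below -80% but some replicate above -80%; inactive = mean growth activity above -80%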;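 note: 0% = DMSO wells and -100% = levofloxacin 16 µg/mL wells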
T cruzi growth-1: T. cruzi intracellular proliferation inhibitors, primary screen, cell-based, beta-gal Tulahuen parasites, NIH3T3 host, luminescence; T. cruzi beta-gal in NIH3T3, GalScreen luminescence, 90 h; inhibition, % at 8.34 µM; actives 5.9% (n = 77,000);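 active = mean inhibition above about 93%, with at least 55% of replicates each passing it, limit read from the data, passing the limit was not always enough; inconclusive = only one of those two conditions holds; inactive = neither condition holds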
T cruzi growth-2: T. cruzi intracellular proliferation inhibitors, confirmation, cell-based, NIH3T3 host, beta-gal parasite, luminescence, cherry-pick; actives 72% (n = 5,600); inhibition, % at 8.35 µM; AID 651739, 2012; T. cruzi beta-gal in NIH3T3, GalScreen luminescence, 90 h; shares compounds with T cruzi growth-1;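 active = mean replicate inhibition above about 95% and at least 55% of replicates individually reaching it, limit read from the data; inconclusive = only one of the two criteria is met; inactive = neither criterion is met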
T cruzi growth-3: inhibitors of intracellular T. cruzi replication, confirmation, NIH3T3 host cells, beta-gal parasites, cherry-pick, set 2; shares compounds with T cruzi growth-1; T. cruzi beta-gal in NIH3T3, GalScreen luminescence, 90 h; inhibition, % at 2.09 µM; actives 21% (n = 5,600); AID 651740, 2012;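 active = mean inhibition above about 95%, with at least 55% of replicates also reaching it, limit read from the data; inconclusive = meets just one of the two conditions; inactive = meets neither condition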;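 note: plate controls were neutral control median for no effect and positive control median for full effect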
3T3 cytotox: cytotoxicity in mouse NIH/3T3 fibroblasts, confirmation, cytotoxicity control for T. cruzi proliferation inhibitor project, cell-based, cherry-pick, single point. shares compounds with T cruzi growth-1. NIH/3T3 viability, CellTiter-Glo ATP luminescence, 90 h. cytotoxicity (signal decrease), % at 8.35 µM. actives 14% (n = 5,600). AID 651742, 2012;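 active = mean signal decrease across replicates above about 35% based on untreated-well scatter, with enough replicates individually passing, limit read from the data; inconclusive = no rule stated though some were filed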;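 note: 0% = median of neutral control wells and 100% = median of positive control wells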
NIH3T3 tox 2: NIH/3T3 fibroblast cytotoxicity, confirmation, cytotoxicity control, cell-based, cherry-pick, single point, set 2; NIH/3T3 viability, CellTiter-Glo ATP luminescence, 90 h; shares compounds with T cruzi growth-1; actives 56% (n = 5,600); inhibition, % at 24.9 µM;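 active = mean loss of cell viability signal at or above a set limit, and enough replicates individually reaching it; inconclusive = meets only the mean limit or only the replicate share; inactive = meets neither condition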;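 note: 0% = median of neutral control wells and 100% = median of positive control wells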
Active calls of the source: *; u = inconclusive; x = not tested or not shown. The full list was thinned out, with hits kept by preference.

SMILES	C diff HTS	T cruzi growth-1	T cruzi growth-2	T cruzi growth-3	3T3 cytotox	NIH3T3 tox 2
CN1CCN(C(=O)C[C@@H]2CC[C@H]3[C@H](COc4ccc(NC(=O)C5CCOCC5)cc4C(=O)N3C)O2)CC1	-5	2	x	x	x	x
C[C@H](O)C#Cc1cnc2c(c1)C(=O)N([C@@H](C)CO)C[C@H](C)[C@@H](CN(C)C(=O)Cc1ccccn1)O2	-5	-15	x	x	x	x
O=C(Nc1ccc(Cl)cc1)N[C@H]1CC[C@H](CCn2cc(Cc3ccccc3)nn2)O[C@@H]1CO	7	30	x	x	x	x
C[C@H]1CCCCO[C@@H](CN(C)C(=O)Nc2ccc(C(F)(F)F)cc2)[C@@H](C)CN([C@@H](C)CO)C(=O)c2cc(NC(=O)Nc3ccc(C(F)(F)F)cc3)ccc2O1	2	126*	109*	111*	-7	6
CC(C)NC(=O)N1CC[C@@H]2[C@H]1c1cc(-c3cccc(F)c3)ccc1N(C)[C@H]2CO	-6	75	x	x	x	x
CC(=O)N1CCCCN2[C@@H](CO)[C@H](c3ccc(-c4ccccc4)cc3)[C@@H]2C1	-20	104*	65	46	32	42*
O=C(C[C@H]1CC[C@@H]2[C@H](COC[C@H](O)CN2Cc2cccc(C(F)(F)F)c2)O1)NCc1ccc(Cl)cc1	74	144*	103*	7	13	99*
COc1ccc(S(=O)(=O)N(C)C[C@@H]2Oc3ccc(NS(=O)(=O)c4c(C)noc4C)cc3C(=O)N([C@H](C)CO)C[C@@H]2C)cc1	-8	24	x	x	x	x
Cn1cnc(CCNC(=O)C[C@H]2CC[C@@H]3[C@H](COC[C@H](O)CN3C(=O)Nc3ccc(C(F)(F)F)cc3)O2)c1	24	u	84	-7	6	2
COc1ccc(NC(=O)N(C)C[C@@H]2Oc3ccc(NS(=O)(=O)c4cn(C)cn4)cc3C(=O)N([C@H](C)CO)C[C@@H]2C)cc1	-4	69	x	x	x	x
CCCNC(=O)Nc1ccc2c(c1)C(=O)N(C)[C@@H]1CC[C@@H](CC(=O)OC)O[C@@H]1CO2	-2	4	x	x	x	x
C[C@H](CO)N1C[C@H](C)[C@@H](CN(C)S(=O)(=O)c2ccccc2)Oc2ncc(C#CC3CCCCC3)cc2C1=O	4	107*	106*	93	21	85*
C[C@@H]1CN([C@H](C)CO)C(=O)c2cc(-c3ccccc3F)cnc2O[C@@H]1CN(C)Cc1cccc(F)c1	-1	x	x	x	x	x
C[C@H]1CN([C@@H](C)CO)C(=O)c2cc(C3=CCCC3)cnc2O[C@H]1CN(C)Cc1cccc(F)c1	0	92	x	x	x	x
COc1ccccc1-c1ccc([C@@H]2[C@@H](CO)N3CCCCN(C(=O)NC4CCCC4)C[C@@H]23)cc1	16	77	x	x	x	x
C[C@H]1CCCCO[C@H](CN(C)C(=O)Nc2ccc(C(F)(F)F)cc2)[C@@H](C)CN([C@@H](C)CO)C(=O)c2cc(NC(=O)Nc3ccc(C(F)(F)F)cc3)ccc2O1	2	118*	109*	107*	5	13
O=C(CN1CCOCC1)N[C@H]1CC[C@@H](CCn2cc(C3CCCCC3)nn2)O[C@@H]1CO	0	-31	x	x	x	x
C[C@H](CO)N1C[C@H](C)[C@@H](CN(C)CC2CCCCC2)Oc2ccc(NC(=O)c3ccncc3)cc2C1=O	0	-15	x	x	x	x
C[C@@H]1CN([C@@H](C)CO)C(=O)c2ccccc2-c2ccccc2CO[C@@H]1CN(C)C(=O)Nc1ccnc(N2CCOCC2)c1	-7	106*	107*	88	-1	28*
COCC#Cc1cnc2c(c1)C(=O)N([C@H](C)CO)C[C@@H](C)[C@@H](CN(C)Cc1ccc(F)cc1)O2	-2	-4	x	x	x	x
C[C@@H]1CN([C@H](C)CO)C(=O)c2cc(NC(=O)Nc3ccc4c(c3)OCO4)ccc2O[C@@H](C)CCCCO[C@@H]1CN(C)Cc1ccc(C(F)(F)F)cc1	x	81	x	x	x	x
COCC#Cc1ccc2c(c1)O[C@@H](CN(C)Cc1cccnc1)[C@H](C)CN([C@H](C)CO)S2(=O)=O	-2	52	x	x	x	x
O=C(NC[C@@H]1N[C@@H](CO)[C@@H]1c1ccc(C2=CCCC2)cc1)c1ccccc1	51	113*	108*	82	39*	107*
CC(=O)N(C)C[C@H]1[C@H](c2ccccc2)[C@@H](CO)N1C(=O)C1CC1	-4	9	x	x	x	x
OC[C@@H]1[C@H](c2ccc(/C=C/c3ccccc3)cc2)[C@@H]2CN(Cc3cccnc3)CCCCN12	20	105*	111*	88	41*	103*
SMILES	C diff HTS	T cruzi growth-1	T cruzi growth-2	T cruzi growth-3	3T3 cytotox	NIH3T3 tox 2
Cc1ccccc1S(=O)(=O)N1CCCCN2[C@H](CO)[C@H](c3ccc(-c4cccnc4)cc3)[C@H]2C1	21	100*	108*	80	29	80*
C[C@@H]1CN([C@H](C)CO)C(=O)c2cccc(NC(=O)C3CCOCC3)c2O[C@H]1CN(C)C	1	x	x	x	x	x
O=C(N[C@H]1CC[C@H](CCNS(=O)(=O)c2ccccc2Cl)O[C@H]1CO)c1ccccc1	0	21	x	x	x	x
CC(C)CC#Cc1ccc2c(c1)O[C@H](CN(C)Cc1ccccc1F)[C@@H](C)CN([C@H](C)CO)S2(=O)=O	x	67	x	x	x	x
C[C@@H]1CN([C@@H](C)CO)S(=O)(=O)c2ccc(-c3ccc(F)cc3)cc2O[C@@H]1CN(C)C(=O)C1CC1	-11	-126	x	x	x	x
COCC(=O)N1CC[C@@H]2[C@H](CO)Nc3ccc(C#Cc4ccccc4)cc3[C@@H]21	-6	35	x	x	x	x
COc1ccc2c3c([nH]c2c1)[C@@H](CO)N(Cc1ccccc1)CC31CN(S(=O)(=O)c2ccc(C)cc2)C1	-8	x	x	x	x	x
Cc1ccc(S(=O)(=O)N2C[C@@H](O)COC[C@H]3O[C@@H](CC(=O)NCCN4CCCCC4)CC[C@@H]32)cc1	x	-38	x	x	x	x
C[C@H](CO)N1C[C@H](C)[C@@H](CN(C)Cc2ccc(C(=O)Nc3ccccc3N)cc2)Oc2ccc(N(C)C)cc2CC1=O	-2	122*	102*	92	37*	76*
C[C@@H]1CN([C@@H](C)CO)C(=O)c2cc(C#CCc3ccccc3)cnc2O[C@@H]1CN(C)Cc1cccnc1	-7	101*	79	-10	-10	-9
O=C(C[C@@H]1C[C@H]2c3cc(NC(=O)Nc4ccccc4F)ccc3O[C@H]2[C@H](CO)O1)NCc1ccccn1	0	x	x	x	x	x

Bioassay records as filed in PubChem.
